VACV Venus inh: inhibitors of vaccinia virus (Venus reporter). Vaccinia virus Venus reporter expression, fluorescence. Potency, µM (highest dose often 36.5 µM), inactives show at the top dose activity change, negative = inhibition, most hits filed as inhibitors. 0.46% of 330,000 active. AID 720580; calls by dose curve; tested in A549 cells; further: potency means the concentration at half of the fitted maximal effect; on the % scale 0 is the no-effect control and ±100 the full control effect; nearly all actives have a fitted effect of over 30% in size
CHX counter: counter-screen for Shiga toxin inhibitors: cycloheximide protein synthesis inhibition | cell reporter, cycloheximide protein synthesis inhibition counterscreen | max response, % | 12% of 300,000 active | AID 2314; in the data active means max response mostly above about 13%, no sharp cut-off; inactive means mostly below about 14%; further: read at 38.3 µM for the half of the compounds with a filed dose; 0% is about no effect
Shiga toxin inh: blocks Shiga toxin action in Vero cells; Vero cells, Shiga toxin protein synthesis inhibition reporter; 9.2% of 290,000 active; inhibition, % at 38.7 µM; in the data active means inhibition mostly above about 28%, no sharp cut-off; inactive means mostly below about 43%; further: 0% is about no effect
Marburg entry inh: blocks Marburg virus binding to or entry into cells; Marburg virus pseudotyped entry inhibition, cell reporter; Potency, µM (top dose mostly 37.8 µM), without a hit: top-dose activity change, negative = inhibition, actives largely listed as inhibitors; 1.8% of 300,000 active; AID 540276; calls by dose curve; tested in HEK293 cells; further: potency means the concentration at half of the fitted maximal effect; on the % scale 0 is the no-effect control and ±100 the full control effect
LASV entry inh: Lassa virus entry inhibition; AID 540256; 1.2% of 300,000 active; Potency, µM (series often up to 37.9 µM), inactives show top-dose activity change, negative = inhibition, usual class: inhibitors; Lassa virus pseudotype entry inhibition, cell reporter; calls by dose curve; tested in HEK293 cells; further: potency means the concentration at half of the fitted maximal effect; on the % scale 0 is the no-effect control and ±100 the full control effect; nearly all actives have a fitted effect of over 50% in size
Vaccinia mCherry: vaccinia inhibition (mCherry reporter); Vaccinia virus mCherry reporter infection, fluorescence; Potency, µM (top dose mostly 36.5 µM), for inactives: top-dose activity change, negative = inhibition, actives largely listed as inhibitors; 0.63% of 310,000 active; AID 720579; calls by dose curve; tested in A549 cells; further: potency means the concentration at half of the fitted maximal effect; on the % scale 0 is the no-effect control and ±100 the full control effect; nearly all actives have a fitted effect of over 35% in size
An asterisk follows results filed as active; i = inactive; u = inconclusive; x = no result shown; + = active, no number; [ ] = remark or other dose. Only a selection was taken, and hits are over-represented in it overall.

SMILES	VACV Venus inh	CHX counter	Shiga toxin inh	Marburg entry inh	LASV entry inh	Vaccinia mCherry
COc1cccc(NC(=O)c2sc3nc(N4CCOCC4)c4c(c3c2N)CCCC4)c1	x	24.9*	29.7*	x	x	x
CC(=O)Nc1cccc(-c2cc(NC(C)=O)c3ncc(-c4ccc(C(C)=O)cc4)n3c2)c1	-16.9%	x	x	x	x	-14.9%
COc1ccc(/C=N/NC(=O)c2ccccc2O)cc1Cn1nnc2ccccc21	x	21.7*	50.2*	x	x	x
N#Cc1nc(Cc2ccccc2)oc1NCCN1CCOCC1	0.4%	26.0	31.8	u	1.1%	-9.6%
Brc1ccc(CSc2ncnc3nc[nH]c23)cc1	-16.3%	15.9*	17.6	u	-6.8%	-25.7%
CC1CC(C)CN(C(=O)c2ccc(N3CC4CC(C3)c3cccc(=O)n3C4)c([N+](=O)[O-])c2)C1 (stereo not drawn)	-5.4%	-3.4	-10.7	-12.5%	u	-13.0%
Nc1cccc2[nH]cnc12	-16.2%	x	x	x	x	i
CC(C)(C)C(=O)Nc1ccccc1C(=O)OCC(=O)c1ccc2c(c1)OCCO2	-17.2%	69.0*	77.6*	u	u	-21.5%
CC(=NNC(=S)SCc1ccccc1)c1ccccn1	u	x	x	0.891µM*	1.58µM*	10µM*
O=C(C1CC1)N1CCN(c2ccc(O)cc2)CC1	-0.2%	-4.3	-4.8	-15.7%[46.1 µM]	-18.5%	-6.9%
COc1ccc(NC(=O)/C(Cl)=C(/Cl)S(=O)Cc2ccccc2)cn1 (stereo not drawn)	8.91µM*	47.7*	24.0	u	1.58µM*	7.08µM*
O=C(Nc1ccc(Cl)cn1)c1cccc(F)c1	u	32.3*	120.7*	u	2.1%	u
Fc1ccc(-c2nnc(-c3ccc(F)cc3)o2)cc1	x	27.8*	26.0	x	x	x
C=CC(C)=C[C@@]1(C)SC(=O)C(C)=C1O	x	x	x	2.2%	-18.4%	x
CN(Cc1ccccc1)C(=O)c1ccc(NC(=O)Cc2ccc(NC(=O)C3CCCN(C(=O)CCc4ccccc4)C3)cc2)cc1 (stereo not drawn)	u	x	x	x	x	10µM*
CCOC(=O)c1ccc(-n2ccnc2)c(NC(=O)c2ccc(Cl)cc2)c1	-14.1%	-2.8	-10.3	1.7%	-1.4%	-4.3%
CC(=O)c1cccc(NC(=O)c2ccc(OC3CSC3)cc2)c1	-10.4%	21.4	28.8	u	12.4%[46.1 µM]	i
O=C(Cc1ccc2c(c1)OCO2)NN=Cc1ccc([N+](=O)[O-])o1	u	x	x	10µM*	u	u
CC(C)c1ccc(NC(=O)CC2NCCNC2=O)cc1 (stereo not drawn)	-8.5%	x	x	19.0%[46.1 µM]	2.7%[46.1 µM]	-3.8%
COc1ccccc1OCC(=O)NC1CCCCCC1	-20.6%	21.8*	41.7*	13.2%	15.6%	-13.7%
CCCCN1CCCc2cc(CN(CCCN3CCOCC3)C(=O)Nc3ccc(CC)cc3)ccc21	-8.6%	x	x	x	29.1%[46.1 µM]	-18.6%
N#CC(C#N)=C1C=CC=CN1/C(=C\c1ccccc1)C(=O)c1cccs1	x	23.9*	57.4	6.5%	4.7%	x
Cc1ccc(NC(=S)N/N=C2\CC3CC=CC23)c(C)c1 (stereo not drawn)	x	20.1*	56.1	x	x	x
COc1ccc(NC(=O)CC2C(=O)N(c3ccc(Cl)cc3)C(=S)N2NC(=O)c2cccc(F)c2)cc1 (stereo not drawn)	-12.3%	16.4*	13.0	u	u	-29.4%
CCOc1ccc(Nc2c(S(=O)(=O)c3ccc(C)cc3)cnc3cc(OC)c(OC)cc23)cc1	-24.5%	x	x	-22.2%[46.1 µM]	x	-3.8%
SMILES	VACV Venus inh	CHX counter	Shiga toxin inh	Marburg entry inh	LASV entry inh	Vaccinia mCherry
Cn1cccc1/C=C1\Cc2ccccc2C1=O	x	41.5*	+	x	x	x
O=C(c1ccc(C(F)(F)F)cc1)N(CCCn1ccnc1)C(c1ccccn1)c1nc2ccccc2[nH]1 (stereo not drawn)	-3.9%	x	x	x	x	1.5%
COc1ccccc1OCCC(=O)OCC(=O)Nc1ccc2c(c1)OCO2	-9.3%	x	x	29.7%	3.0%	i
N#Cc1nc(-c2cccc3ccccc23)oc1NCCN1CCCCC1	x	18.8	32.3	u	-8.1%	x
Cc1nc(NC(=O)c2ccc(Br)s2)sc1C(=O)N(C)C	-10.0%	44.3*	50.3*	u	91.0%[14.3 µM]	-10.5%
CN(CCOc1ccc(Cl)cc1)C(=O)c1cccc(S(=O)(=O)N2CCN(c3ccc(F)cc3)CC2)c1	u	x	x	7.08µM*	u	u
COc1ccc(-c2[nH]ncc2/C=N\NC(=O)c2cccs2)cc1OC	x	35.9*	87.3*	x	x	x
COCC1CCCN(C(=O)c2ccc3oc(CCCc4ccccc4)nc3c2)C1 (stereo not drawn)	-14.6%	1.6	12.5	6.6%[46.1 µM]	-0.6%[46.1 µM]	-3.5%
O=C(CSc1ncccn1)NCc1ccc(Cl)cc1	x	48.8*	73.3*	29.7%	0.4%	x
Cc1cccc(OCCNc2ccc([N+](=O)[O-])cn2)c1	-4.6%	6.4	15.9	u	-25.7%	i
